Among the test systems are NCI-H23 lung; NCI-H226 lung; NCI-H322M lung; HOP-62 NSCLC; NCI-H460 lung; NCI-H522 lung; A549/ATCC NSCLC; 786-0 renal; COLO 205 colon; DU-145 prostate; K-562 leukemia; MALME-3M melanoma; MDA-MB-231 breast; RXF 393 renal; SF-268 CNS; SF-295 CNS; SF-539 CNS; UACC-257 melanoma; M14 melanoma.
What all share (assay): NCI-60 one-dose screen, 48 h (100 = growth as untreated, 0 = no growth, -100 = all killed)
Common to all, as to details: 10 µM unless noted

The structures appear in SMILES notation. The panel holds about 83,000 compounds, 20% with a hit somewhere; the sample as a whole holds those more often.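 Cells were grown in 96-well plates and exposed to the test compound at a single concentration for 48 hours; results are reported as percent growth, with values below 10 considered active.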 Unmarked numbers belong to inactive results. Activity calls are given as the source filed them.

In the case of `CC(=O)c1ccc(Br)c([N+](=O)[O-])c1`, the growth in the experiment on NCI-H23 lung was 106%; with NCI-H226 lung it was 112%; in the experiment on NCI-H322M lung it was 107%; with HOP-62 NSCLC, 109%; in the experiment with NCI-H460 lung, 109%; in the experiment on NCI-H522 lung, 27.6%. Also, the growth was 100% in the experiment with A549/ATCC NSCLC; 95.4% in the experiment with 786-0 renal; 127% in the experiment with COLO 205 colon; 113% in the experiment on DU-145 prostate; 89.7% in the experiment on K-562 leukemia; 98.6% in the experiment with MALME-3M melanoma. Moreover, the growth in the experiment on MDA-MB-231 breast is 117%; with RXF 393 renal, 113%; in the experiment with SF-268 CNS it was 117%; in the experiment with SF-295 CNS it was 96.9%; in the experiment with SF-539 CNS, 107%; with UACC-257 melanoma, 111%. Moreover, in the experiment with M14 melanoma, the growth was 97.2%.

For `C=C1C(=O)O[C@H]2[C@H]1CC/C(COC(=O)NCc1c[nH]c3ccc(OC)cc13)=C\CC[C@@]1(C)O[C@@H]21`, the growth in the experiment with NCI-H23 lung was 51.6%; with NCI-H226 lung, 27.9%; in the experiment on NCI-H322M lung, 84.9%; in the experiment with HOP-62 NSCLC, 49.2%; in the experiment on NCI-H460 lung it was 33.7%; in the experiment on NCI-H522 lung, -72.8% (active). Further, the growth in the experiment with A549/ATCC NSCLC was 29.6%; with 786-0 renal, -59.2% (active); in the experiment with COLO 205 colon, -69.2% (active); with DU-145 prostate, -10.4% (active); in the experiment with K-562 leukemia it was 3.23% (active); with MALME-3M melanoma, -31% (active). Further, the growth with MDA-MB-231 breast is -6.78% (active); in the experiment with RXF 393 renal, -93.3% (active); with SF-268 CNS, 45.2%; in the experiment with SF-295 CNS it was 63.5%; with SF-539 CNS, -23.3% (active); in the experiment with UACC-257 melanoma, -16.3% (active). Moreover, the growth with M14 melanoma was -48% (active).

For `Cc1ccccc1NC(=O)c1sc2nc3c(cc2c1N)C(=O)CCC3`, the growth was 50.6% in the experiment with NCI-H23 lung; 65.8% in the experiment on NCI-H226 lung; 71.4% in the experiment on NCI-H322M lung; 38.2% with HOP-62 NSCLC; 15.3% in the experiment on NCI-H460 lung; 12.5% in the experiment on NCI-H522 lung. For the same compound, the growth with A549/ATCC NSCLC was 37.6%; with 786-0 renal, 51.6%; in the experiment on COLO 205 colon, 6.12% (active); with DU-145 prostate, 18.3%; with K-562 leukemia it was 22.1%; with MALME-3M melanoma, 66.5%. The growth in the experiment on MDA-MB-231 breast was 61.6%; in the experiment on RXF 393 renal, -10.4% (active); in the experiment with SF-268 CNS, 65.4%; in the experiment on SF-295 CNS it was 57.2%; in the experiment on SF-539 CNS, 27.6%; in the experiment with UACC-257 melanoma, 61%. Further, the growth with M14 melanoma was 41.5%.

Turning to `CC(C)CCC(=O)[C@@H](C)[C@H]1[C@@H](OC2OCC(O)C(O)C2NS(C)(=O)=O)C[C@H]2[C@@H]3CC=C4C[C@@H](O)CC[C@]4(C)[C@H]3CC[C@]12C` (stereo partly specified), the growth was 56.8% in the experiment on NCI-H23 lung; 52.4% with NCI-H226 lung; 68.5% in the experiment with NCI-H322M lung; 8.62% (active) in the experiment with HOP-62 NSCLC; 12.1% in the experiment on NCI-H460 lung; 20.7% with NCI-H522 lung. The growth was 33.4% with A549/ATCC NSCLC; -32% (active) in the experiment with 786-0 renal; -0.62% (active) in the experiment with COLO 205 colon; 49% in the experiment on DU-145 prostate; 2.65% (active) in the experiment with K-562 leukemia; 8.83% (active) in the experiment on MALME-3M melanoma. In addition, the growth with MDA-MB-231 breast was 43.8%; in the experiment with RXF 393 renal, -65.1% (active); in the experiment with SF-268 CNS it was 9.17% (active); with SF-295 CNS it was -60.9% (active); in the experiment on SF-539 CNS, -41.2% (active); in the experiment on UACC-257 melanoma it was -42.8% (active). The growth with M14 melanoma is -53.1% (active).

On to `CCN(CC)C(=O)O/N=C(/C)c1ccccc1`, for which the growth in the experiment with NCI-H23 lung is 95.1%; with NCI-H226 lung, 114%; in the experiment with NCI-H322M lung it was 102%; with HOP-62 NSCLC, 110%; in the experiment on NCI-H460 lung, 110%; with NCI-H522 lung, 92.1%. Further, the growth in the experiment with A549/ATCC NSCLC is 96.1%; with 786-0 renal it was 96.6%; with COLO 205 colon it was 115%; in the experiment on DU-145 prostate it was 100%; in the experiment with K-562 leukemia, 102%; in the experiment with MALME-3M melanoma, 130%. The growth in the experiment on MDA-MB-231 breast was 91%; in the experiment with RXF 393 renal, 102%; in the experiment on SF-268 CNS, 104%; in the experiment with SF-295 CNS, 105%; with SF-539 CNS, 88.1%; in the experiment with UACC-257 melanoma, 105%. Further, the growth with M14 melanoma was 101%.

Turning to `O=C(O)C(CCc1ccccc1)NCc1ccccc1` (stereo unspecified), the growth in the experiment on NCI-H23 lung is 94.9%; in the experiment on NCI-H226 lung, 106%; in the experiment on NCI-H322M lung it was 103%; with HOP-62 NSCLC, 93.3%; in the experiment on NCI-H460 lung, 116%; in the experiment with NCI-H522 lung it was 87%. In addition, the growth with A549/ATCC NSCLC was 99.7%; with 786-0 renal it was 100%; with COLO 205 colon, 97.3%; in the experiment on DU-145 prostate it was 95.7%; in the experiment with K-562 leukemia it was 113%; in the experiment on MALME-3M melanoma it was 89.8%. For the same compound, the growth was 91.4% in the experiment with MDA-MB-231 breast; 128% in the experiment with RXF 393 renal; 98.4% in the experiment on SF-268 CNS; 103% in the experiment with SF-295 CNS; 89.8% with SF-539 CNS; 99.4% in the experiment with UACC-257 melanoma. The growth with M14 melanoma is 79.6%.

As for `C[Si](C)(C)C(c1ccccc1)c1ccccc1`, the growth is 99.5% in the experiment on NCI-H23 lung; 113% in the experiment on NCI-H226 lung; 105% in the experiment with NCI-H322M lung; 105% in the experiment on HOP-62 NSCLC; 106% in the experiment with NCI-H460 lung; 98.2% with NCI-H522 lung. In addition, the growth in the experiment on A549/ATCC NSCLC was 91.1%; in the experiment on 786-0 renal it was 110%; with COLO 205 colon, 105%; with DU-145 prostate it was 102%; in the experiment on K-562 leukemia, 86.7%; in the experiment with MALME-3M melanoma, 90.2%. The growth in the experiment with MDA-MB-231 breast is 123%; in the experiment on RXF 393 renal, 126%; in the experiment on SF-268 CNS, 104%; with SF-295 CNS it was 109%; in the experiment with SF-539 CNS, 111%; in the experiment on UACC-257 melanoma, 109%. The growth in the experiment with M14 melanoma is 108%.

Regarding `CCOC(=O)C1C(=O)C=C(c2cc(OC)c(OC)c(OC)c2)CC1c1sc(N(C)Cc2ccccc2)nc1Cl` (stereo unspecified), the growth in the experiment with NCI-H23 lung was 87.3%; with NCI-H226 lung, 74.1%; in the experiment on NCI-H322M lung, 83.2%; with HOP-62 NSCLC, 78.3%; in the experiment on NCI-H460 lung it was 86.3%; in the experiment with NCI-H522 lung it was 67%. Further, the growth in the experiment on A549/ATCC NSCLC is 71.6%; with 786-0 renal, 85.9%; with COLO 205 colon, 97.1%; with DU-145 prostate it was 106%; in the experiment with K-562 leukemia, 66.4%; in the experiment on MALME-3M melanoma, 104%. Further, the growth was 82.9% in the experiment with MDA-MB-231 breast; 81.5% in the experiment on RXF 393 renal; 73.6% in the experiment on SF-268 CNS; 89.3% in the experiment with SF-295 CNS; 95.6% in the experiment with SF-539 CNS; 90.4% in the experiment with UACC-257 melanoma. Further, in the experiment on M14 melanoma, the growth is 92%.

Consider `N/C(=N\OC(=O)c1ccccc1)C(C(=O)NOC(=O)c1ccccc1)C1CCCCC1` (stereo unspecified), for which the growth in the experiment on NCI-H23 lung was 49.3%; in the experiment with NCI-H226 lung, 100%; with NCI-H322M lung, 84.7%; with HOP-62 NSCLC, -7% (active); with NCI-H460 lung, 34.5%; with NCI-H522 lung, -46.9% (active). Also, the growth is 1.51% (active) in the experiment on A549/ATCC NSCLC; 76% in the experiment on 786-0 renal; 77.3% in the experiment on COLO 205 colon; 57.7% with DU-145 prostate; 2.85% (active) in the experiment with K-562 leukemia; 85.3% in the experiment with MALME-3M melanoma. The growth is 81.8% with MDA-MB-231 breast; 82.1% with RXF 393 renal; 31.9% with SF-268 CNS; 41.6% in the experiment with SF-295 CNS; 75.1% in the experiment on SF-539 CNS; 92.2% in the experiment on UACC-257 melanoma. Further, the growth in the experiment on M14 melanoma is 75.2%.
